Test results: the supplement of paper PMC11732987, “Enantioselective OTUD7B fragment discovery through chemoproteomics screening and high-throughput optimisation” (Communications Chemistry, 2025)

How the values were obtained:
Assay in all cases: log2 ratio of Biotin-Ahx-Ub-VS probe labelling (fragment/DMSO); higher = less target engagement (more negative = stronger competition), active = hit call of the paper (q ≤ 0.05, log2 ratio ≤ -1)
Conditions in all cases: compound concentration: 200 uM; treatment time: 3 h
[1] = molecular target: USP34 (UniProt Q70CQ2)
Sequence of USP34 (Q70CQ2 whole entry, the tested form may be a part): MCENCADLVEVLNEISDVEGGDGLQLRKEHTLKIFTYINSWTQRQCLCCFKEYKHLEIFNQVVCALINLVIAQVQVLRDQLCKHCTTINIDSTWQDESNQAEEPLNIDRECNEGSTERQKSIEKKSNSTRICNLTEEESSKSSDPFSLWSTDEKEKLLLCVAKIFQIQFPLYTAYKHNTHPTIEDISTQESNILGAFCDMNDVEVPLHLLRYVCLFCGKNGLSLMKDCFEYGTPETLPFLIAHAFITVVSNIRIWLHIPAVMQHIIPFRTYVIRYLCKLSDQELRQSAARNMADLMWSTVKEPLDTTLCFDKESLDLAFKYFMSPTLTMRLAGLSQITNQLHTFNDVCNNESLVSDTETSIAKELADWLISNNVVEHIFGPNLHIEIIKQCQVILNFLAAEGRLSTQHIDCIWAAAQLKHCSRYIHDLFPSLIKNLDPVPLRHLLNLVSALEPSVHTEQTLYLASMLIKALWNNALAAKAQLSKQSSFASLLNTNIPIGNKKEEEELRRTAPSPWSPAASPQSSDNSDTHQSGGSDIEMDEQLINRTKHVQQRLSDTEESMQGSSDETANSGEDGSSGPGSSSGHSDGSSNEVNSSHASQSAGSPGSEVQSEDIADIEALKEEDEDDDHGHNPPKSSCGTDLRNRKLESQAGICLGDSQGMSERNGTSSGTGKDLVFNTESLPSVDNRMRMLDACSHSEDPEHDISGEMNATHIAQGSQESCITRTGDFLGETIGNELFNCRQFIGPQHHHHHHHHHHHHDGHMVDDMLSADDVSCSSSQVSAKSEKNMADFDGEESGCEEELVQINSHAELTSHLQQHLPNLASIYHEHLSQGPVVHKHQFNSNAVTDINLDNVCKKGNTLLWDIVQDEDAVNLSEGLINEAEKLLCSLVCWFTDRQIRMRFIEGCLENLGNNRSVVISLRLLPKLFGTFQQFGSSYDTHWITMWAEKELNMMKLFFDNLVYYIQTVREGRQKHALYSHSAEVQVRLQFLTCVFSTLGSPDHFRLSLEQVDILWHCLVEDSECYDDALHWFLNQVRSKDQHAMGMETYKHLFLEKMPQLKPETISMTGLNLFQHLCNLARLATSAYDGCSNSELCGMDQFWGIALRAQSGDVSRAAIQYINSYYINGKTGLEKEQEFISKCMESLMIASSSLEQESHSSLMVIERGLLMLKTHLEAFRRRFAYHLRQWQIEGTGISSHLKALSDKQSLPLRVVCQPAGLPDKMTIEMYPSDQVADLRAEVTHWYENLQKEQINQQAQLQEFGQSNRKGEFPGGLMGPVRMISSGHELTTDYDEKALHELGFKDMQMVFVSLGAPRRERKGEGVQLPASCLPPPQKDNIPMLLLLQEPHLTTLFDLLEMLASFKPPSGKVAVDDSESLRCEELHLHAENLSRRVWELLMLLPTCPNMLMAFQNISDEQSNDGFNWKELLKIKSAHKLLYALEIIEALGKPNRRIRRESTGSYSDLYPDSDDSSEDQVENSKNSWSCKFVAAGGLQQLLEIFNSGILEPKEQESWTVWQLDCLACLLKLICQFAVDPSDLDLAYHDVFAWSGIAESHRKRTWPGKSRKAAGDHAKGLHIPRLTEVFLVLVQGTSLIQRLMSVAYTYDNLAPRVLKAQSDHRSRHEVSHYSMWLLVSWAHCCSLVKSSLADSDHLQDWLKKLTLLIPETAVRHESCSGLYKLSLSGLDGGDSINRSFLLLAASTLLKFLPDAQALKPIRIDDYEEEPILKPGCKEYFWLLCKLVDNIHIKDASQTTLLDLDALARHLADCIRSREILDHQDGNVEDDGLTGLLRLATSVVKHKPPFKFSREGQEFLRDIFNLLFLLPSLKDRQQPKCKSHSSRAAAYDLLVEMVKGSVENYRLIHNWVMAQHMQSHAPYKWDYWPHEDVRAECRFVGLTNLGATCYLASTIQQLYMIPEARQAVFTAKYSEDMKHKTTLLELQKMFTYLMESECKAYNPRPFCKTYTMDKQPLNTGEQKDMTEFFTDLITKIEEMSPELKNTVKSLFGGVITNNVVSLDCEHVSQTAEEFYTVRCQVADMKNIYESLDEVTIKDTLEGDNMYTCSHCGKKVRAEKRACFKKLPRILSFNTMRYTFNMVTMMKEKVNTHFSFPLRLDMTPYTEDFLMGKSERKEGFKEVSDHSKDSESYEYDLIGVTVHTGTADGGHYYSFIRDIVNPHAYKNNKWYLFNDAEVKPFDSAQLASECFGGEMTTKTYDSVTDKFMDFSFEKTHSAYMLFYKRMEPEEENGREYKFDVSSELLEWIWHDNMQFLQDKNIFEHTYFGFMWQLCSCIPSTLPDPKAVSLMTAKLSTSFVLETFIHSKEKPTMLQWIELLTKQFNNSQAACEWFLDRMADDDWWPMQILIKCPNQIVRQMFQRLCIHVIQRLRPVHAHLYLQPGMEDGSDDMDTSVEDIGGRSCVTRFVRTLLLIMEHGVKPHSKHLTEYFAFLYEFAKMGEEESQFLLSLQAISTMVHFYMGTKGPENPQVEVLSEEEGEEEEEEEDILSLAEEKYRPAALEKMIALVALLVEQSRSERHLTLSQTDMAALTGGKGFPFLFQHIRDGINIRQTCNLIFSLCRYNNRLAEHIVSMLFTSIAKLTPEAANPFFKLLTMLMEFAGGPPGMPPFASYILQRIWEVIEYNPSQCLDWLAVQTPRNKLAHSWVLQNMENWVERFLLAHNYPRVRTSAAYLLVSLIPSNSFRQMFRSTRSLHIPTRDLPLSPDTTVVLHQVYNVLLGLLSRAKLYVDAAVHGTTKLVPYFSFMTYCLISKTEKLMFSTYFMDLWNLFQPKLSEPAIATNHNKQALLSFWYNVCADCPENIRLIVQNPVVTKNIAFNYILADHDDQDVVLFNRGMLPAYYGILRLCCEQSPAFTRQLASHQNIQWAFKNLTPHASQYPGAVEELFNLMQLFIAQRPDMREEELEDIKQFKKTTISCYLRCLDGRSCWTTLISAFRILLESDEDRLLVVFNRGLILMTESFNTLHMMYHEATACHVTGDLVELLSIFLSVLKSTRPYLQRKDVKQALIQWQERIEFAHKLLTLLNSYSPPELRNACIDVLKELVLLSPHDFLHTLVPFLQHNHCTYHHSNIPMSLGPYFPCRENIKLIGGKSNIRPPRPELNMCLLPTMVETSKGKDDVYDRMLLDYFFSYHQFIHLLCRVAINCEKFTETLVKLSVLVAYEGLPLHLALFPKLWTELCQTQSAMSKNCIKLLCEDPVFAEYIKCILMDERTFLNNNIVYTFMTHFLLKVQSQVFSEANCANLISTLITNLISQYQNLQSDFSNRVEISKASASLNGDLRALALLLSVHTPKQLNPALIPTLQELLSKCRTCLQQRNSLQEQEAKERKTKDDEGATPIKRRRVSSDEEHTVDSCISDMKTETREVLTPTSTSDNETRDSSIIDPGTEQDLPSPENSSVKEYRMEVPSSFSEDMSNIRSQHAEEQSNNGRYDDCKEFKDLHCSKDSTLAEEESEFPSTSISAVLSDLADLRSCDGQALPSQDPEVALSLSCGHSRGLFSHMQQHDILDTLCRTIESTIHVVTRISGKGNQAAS
In short: (§1)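 The table lists average log2 ratios of fragment over vehicle, from an unpaired t-test on global-median-normalised Spectronaut label-free quantities. Proteins with ≥2 unique peptides were used. Samples were HEK293T lysate (495 µg) treated in triplicate with fragment at 200 µM or vehicle for 3 h, then with Biotin-Ahx-Ub-VS (0.5 µM final) for 1 h, with labelled DUBs NeutrAvidin-enriched and run by diaPASEF LC-MS/MS.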

[2] = molecular target: T1, USP36 (UniProt Q9P275)
T1 sequence (whole entry): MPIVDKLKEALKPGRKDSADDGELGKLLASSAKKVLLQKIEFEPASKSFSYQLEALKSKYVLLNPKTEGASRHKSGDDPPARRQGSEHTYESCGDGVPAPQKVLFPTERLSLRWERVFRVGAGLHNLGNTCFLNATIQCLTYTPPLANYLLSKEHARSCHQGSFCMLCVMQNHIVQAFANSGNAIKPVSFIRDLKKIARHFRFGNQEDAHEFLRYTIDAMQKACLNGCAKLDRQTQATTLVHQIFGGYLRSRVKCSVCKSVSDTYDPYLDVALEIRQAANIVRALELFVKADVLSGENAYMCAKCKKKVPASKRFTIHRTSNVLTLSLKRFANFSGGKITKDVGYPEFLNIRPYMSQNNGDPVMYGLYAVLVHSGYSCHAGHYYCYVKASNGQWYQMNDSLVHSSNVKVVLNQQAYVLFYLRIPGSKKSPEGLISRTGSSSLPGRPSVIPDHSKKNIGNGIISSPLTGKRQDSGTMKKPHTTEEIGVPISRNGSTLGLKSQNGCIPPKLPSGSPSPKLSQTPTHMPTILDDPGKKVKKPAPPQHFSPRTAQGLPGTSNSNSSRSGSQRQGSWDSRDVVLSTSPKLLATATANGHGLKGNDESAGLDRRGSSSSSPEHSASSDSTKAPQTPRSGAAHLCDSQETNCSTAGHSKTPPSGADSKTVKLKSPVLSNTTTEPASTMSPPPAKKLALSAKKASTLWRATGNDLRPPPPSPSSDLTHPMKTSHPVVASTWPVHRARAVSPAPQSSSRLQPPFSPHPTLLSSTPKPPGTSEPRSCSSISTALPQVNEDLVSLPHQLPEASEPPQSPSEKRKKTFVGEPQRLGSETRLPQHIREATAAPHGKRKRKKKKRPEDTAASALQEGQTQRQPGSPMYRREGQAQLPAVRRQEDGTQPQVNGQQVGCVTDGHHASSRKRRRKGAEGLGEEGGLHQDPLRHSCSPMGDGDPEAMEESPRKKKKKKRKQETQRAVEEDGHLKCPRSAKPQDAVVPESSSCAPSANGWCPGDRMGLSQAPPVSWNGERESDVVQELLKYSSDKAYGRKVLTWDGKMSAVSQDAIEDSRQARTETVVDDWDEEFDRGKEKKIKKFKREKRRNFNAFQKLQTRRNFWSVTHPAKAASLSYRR
In short: as §1

[3] = molecular target: T2, USP38 (UniProt Q8NB14)
T2 sequence (whole entry): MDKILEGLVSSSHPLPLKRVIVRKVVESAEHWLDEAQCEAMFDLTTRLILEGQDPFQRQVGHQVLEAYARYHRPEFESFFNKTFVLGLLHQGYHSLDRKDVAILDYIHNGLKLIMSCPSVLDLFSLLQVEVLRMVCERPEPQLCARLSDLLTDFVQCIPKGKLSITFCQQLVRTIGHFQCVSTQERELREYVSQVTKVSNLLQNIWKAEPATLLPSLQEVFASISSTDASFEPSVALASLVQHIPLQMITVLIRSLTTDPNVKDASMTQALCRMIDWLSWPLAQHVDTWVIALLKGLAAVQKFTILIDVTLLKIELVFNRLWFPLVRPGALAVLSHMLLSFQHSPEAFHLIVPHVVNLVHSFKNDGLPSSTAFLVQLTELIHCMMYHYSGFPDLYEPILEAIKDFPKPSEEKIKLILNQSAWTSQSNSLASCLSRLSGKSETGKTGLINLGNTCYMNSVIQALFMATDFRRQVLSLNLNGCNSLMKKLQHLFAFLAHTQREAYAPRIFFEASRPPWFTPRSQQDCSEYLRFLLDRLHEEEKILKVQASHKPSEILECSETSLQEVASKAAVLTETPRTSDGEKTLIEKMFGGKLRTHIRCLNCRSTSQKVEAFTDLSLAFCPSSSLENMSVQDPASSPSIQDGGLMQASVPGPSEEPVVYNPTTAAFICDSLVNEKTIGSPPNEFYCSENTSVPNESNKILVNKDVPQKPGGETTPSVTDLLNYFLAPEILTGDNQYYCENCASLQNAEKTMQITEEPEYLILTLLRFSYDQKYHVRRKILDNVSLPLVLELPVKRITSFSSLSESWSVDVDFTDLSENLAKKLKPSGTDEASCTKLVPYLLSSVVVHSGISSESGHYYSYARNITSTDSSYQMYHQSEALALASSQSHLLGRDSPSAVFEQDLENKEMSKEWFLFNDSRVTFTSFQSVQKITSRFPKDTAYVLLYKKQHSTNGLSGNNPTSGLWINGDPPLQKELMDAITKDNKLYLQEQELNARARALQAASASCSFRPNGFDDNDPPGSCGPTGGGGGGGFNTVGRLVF
In short: as §1

[4] = molecular target: T3, USP39 (UniProt Q53GS9)
T3 sequence (whole entry): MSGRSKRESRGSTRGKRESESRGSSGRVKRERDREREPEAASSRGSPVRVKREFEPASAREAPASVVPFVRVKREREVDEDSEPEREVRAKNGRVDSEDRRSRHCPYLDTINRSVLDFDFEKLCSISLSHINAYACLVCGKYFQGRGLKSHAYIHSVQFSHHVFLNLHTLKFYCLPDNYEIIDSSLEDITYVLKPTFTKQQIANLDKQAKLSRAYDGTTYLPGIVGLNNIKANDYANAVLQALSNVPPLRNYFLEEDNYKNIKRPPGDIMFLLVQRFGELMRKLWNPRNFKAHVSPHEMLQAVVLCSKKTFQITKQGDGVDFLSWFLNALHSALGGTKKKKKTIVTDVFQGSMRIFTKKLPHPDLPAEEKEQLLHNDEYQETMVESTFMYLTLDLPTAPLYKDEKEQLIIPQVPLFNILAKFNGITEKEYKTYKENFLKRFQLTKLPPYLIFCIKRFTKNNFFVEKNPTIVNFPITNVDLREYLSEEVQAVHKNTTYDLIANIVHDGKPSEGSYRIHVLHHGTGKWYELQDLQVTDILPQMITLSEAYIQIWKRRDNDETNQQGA
In short: as §1

[5] = molecular target: T4, USP4 (UniProt Q13107)
T4 sequence (whole entry): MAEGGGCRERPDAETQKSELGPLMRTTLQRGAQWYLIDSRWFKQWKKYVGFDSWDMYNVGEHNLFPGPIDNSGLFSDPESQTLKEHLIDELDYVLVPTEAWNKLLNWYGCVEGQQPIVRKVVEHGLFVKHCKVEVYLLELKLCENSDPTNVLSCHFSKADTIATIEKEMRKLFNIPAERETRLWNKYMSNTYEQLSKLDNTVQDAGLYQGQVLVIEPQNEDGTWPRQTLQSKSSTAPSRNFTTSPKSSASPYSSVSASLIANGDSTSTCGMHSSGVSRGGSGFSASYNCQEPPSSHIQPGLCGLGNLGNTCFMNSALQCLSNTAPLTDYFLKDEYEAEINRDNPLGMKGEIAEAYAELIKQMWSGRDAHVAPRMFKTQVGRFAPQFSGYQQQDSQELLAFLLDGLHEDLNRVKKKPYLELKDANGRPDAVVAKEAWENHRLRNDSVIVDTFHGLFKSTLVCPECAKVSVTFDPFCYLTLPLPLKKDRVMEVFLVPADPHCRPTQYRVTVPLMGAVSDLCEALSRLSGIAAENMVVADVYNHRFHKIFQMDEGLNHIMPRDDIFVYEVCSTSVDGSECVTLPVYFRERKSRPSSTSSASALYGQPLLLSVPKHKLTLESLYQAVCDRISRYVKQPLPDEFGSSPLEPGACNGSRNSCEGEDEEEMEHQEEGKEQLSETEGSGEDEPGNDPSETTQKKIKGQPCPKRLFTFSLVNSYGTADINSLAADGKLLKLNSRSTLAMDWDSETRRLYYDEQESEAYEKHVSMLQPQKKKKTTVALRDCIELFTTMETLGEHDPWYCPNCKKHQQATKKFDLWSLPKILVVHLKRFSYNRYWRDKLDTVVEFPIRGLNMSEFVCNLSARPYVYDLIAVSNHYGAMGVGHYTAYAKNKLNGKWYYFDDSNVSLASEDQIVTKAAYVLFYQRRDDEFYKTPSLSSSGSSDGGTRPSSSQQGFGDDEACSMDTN
In short: as §1

Measured: log2 ratio of Biotin-Ahx-Ub-VS probe labelling

Cl.O=C(CCl)NCc1ccnc(Oc2ccccc2F)c1
inactive: [1] -0.267 | [2] 0.0203 | [3] -0.00457 | [4] 0.295 | [5] -0.0201
